A selection: hits, their analogues and other compounds. The true share with any hit is near 4.6%.
D1 antagonist: antagonists of human D1 dopamine receptor; P21728; HEK293 TREx D1 cells, calcium flux, dopamine EC80; hits give low values; activity change, negative = inhibition, % at 10 µM; actives 3.2% (n = 360,000); AID 504652; in the data active means activity change below about -30%; further: on the % scale 0 is the no-effect control and ±100 the full control effect
Target sequence (P21728 whole entry, looked up): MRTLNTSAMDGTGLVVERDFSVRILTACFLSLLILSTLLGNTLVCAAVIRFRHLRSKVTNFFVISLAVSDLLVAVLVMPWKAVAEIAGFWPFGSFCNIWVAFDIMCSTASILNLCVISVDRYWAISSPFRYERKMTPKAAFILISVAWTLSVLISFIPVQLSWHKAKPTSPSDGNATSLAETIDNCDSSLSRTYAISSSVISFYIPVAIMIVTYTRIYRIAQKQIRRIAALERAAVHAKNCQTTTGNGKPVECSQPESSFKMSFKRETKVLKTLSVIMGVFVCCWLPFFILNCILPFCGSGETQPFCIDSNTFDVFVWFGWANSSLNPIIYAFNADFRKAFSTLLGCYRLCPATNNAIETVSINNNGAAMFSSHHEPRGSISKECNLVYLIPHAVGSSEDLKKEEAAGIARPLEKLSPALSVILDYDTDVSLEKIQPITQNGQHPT
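Antagonism measured as reduced calcium response to an EC80 dopamine addition following 180 s compound pre-read; cells were inducible HEK293 Trex D1 plated overnight at 30 C, read kinetically at 1 cycle/sec.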
TRHR enhancer: allosteric enhancers of human TRH receptor; P34981; AID 493056; enhancement, % at 2 µM; TRHR cells, fluo-8 calcium fluorescence, EC20 TRH enhancement; actives 0.66% (n = 360,000); in the data active means enhancement above about 30%; further: 0% is about no effect
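Enhancer read-out: after compound pinning and an initial kinetic agonist-mode read, an EC20 of TRH (10 nM final) was injected and fluo-8 calcium signal (Ex 480/Em 530) followed at 1 s/cycle for 100 cycles in TRHR-expressing cells.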
Epigenetic reg: epigenetic control regulation, reporter derepression; murine LDR cells, GFP reporter derepression, 30 h; Potency, µM (series often up to 53.9 µM), without a hit: at the top dose GFP activation, usual class: activators; actives 0.2% (n = 280,000); AID 1865; active means well fitted activation curve with a large enough effect; inconclusive means small, poorly fitted or top-dose-only effect; further: potency means the concentration at half of the fitted maximal effect; % of control where 0% means no effect; nearly all actives have a fitted effect of over 60% in size
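In this reporter-derepression format, murine cells bearing a silenced integrated CMV-GFP locus incubate with test compound (30 h, 37 C), then are washed and imaged; fluorescent objects of 20–120 um count as induced cells.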
D1 PAM: enhances dopamine response at the human D1 receptor; P21728; HEK293 TREx D1 cells, calcium flux, dopamine EC20 potentiation; potentiation, % at 10 µM; actives 0.036% (n = 360,000); AID 504651; in the data active means potentiation above about 30%; further: 0% is about no effect
D1 ag: human D1 receptor agonism; HEK293 T-REx D1 cells, calcium flux, agonist mode; P21728; activation, % at 2 µM; actives 1% (n = 360,000); further: 0% is about no effect
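Agonism was scored from calcium flux recorded over 180 s (1 read/s) after pintool compound addition, following a 10-cycle baseline. Cells were inducible force-coupled HEK293 TREx D1, plated overnight at 30 C and loaded with no-wash calcium dye.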
TRHR agonist: agonists of human TRH receptor; P34981; TRHR cells, calcium flux fluo-8, FDSS agonist mode; activation, % at 2 µM; actives 0.18% (n = 360,000); AID 493084; further: 0% is about no effect
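Agonist-mode FDSS calcium read (Ex 480/Em 530, 1 s cycles) in 1536-well TRHR cells with fluo-8 dye, after 10-cycle baseline and 23 nL compound addition; TRH at EC20 (10 nM final) added afterwards for the enhancer phase.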
* marks the source's active call; other numbers are inactive results; ? = inconclusive; · = no result given; ! = not confirmed by another sample; [ ] = remark or other dose. Unless noted, no stated cut-off is given here; in the data, active means activation above about 30%; inactive means the rest.

SMILES	D1 antagonist	TRHR enhancer	Epigenetic reg	D1 PAM	D1 ag	TRHR agonist
COc1ccc(OC)c(CCNC(=O)Cn2nc(C)c3c(C)n(-c4ccc(C)cc4)nc3c2=O)c1	1	-2	·	-3	2	-1
O=C1c2ccccc2S(=O)(=O)c2cc(C(=O)N(c3ccccn3)c3ccccn3)ccc21	-24	40*	-1%	-5	300*	70*
CC(C)NC[C@@H](O)COc1ccccc1-n1cccc1	·	·	-2%	·	·	·
CCCCn1nc(C(=O)NCC(c2cccs2)N2CCOCC2)c2ccccc2c1=O (centres undefined)	5	-5	·	·	12	0
CCc1c(C)c2ccc(OCC(=O)OC)cc2oc1=O	6	-2	0%	-4	5	0
NC(N)=NN=C1CCC(c2ccccc2)CC1 (centres undefined)	7	21	·	37*	2	1
Cc1cc(OCC(=O)Nc2ccncc2)cc(C)c1Br	-28	-3	0%	-9	21	0
O=C(Nc1ccc2c(c1)OCO2)C1CC(=O)N(CCc2ccccc2)C1 (centres undefined)	-38*	3	0%	-6	-2	0
COC(=O)c1cn(NC(=O)/C=C/c2ccc(OC)c(OC)c2)c(=O)c2ccccc12	-74*	0	3%	-11	0	1
CCCCCC/C(=N/O)c1ccccn1	-37*	-4	0%	-1	5	-1
Cc1cc(C)cc(NC(=O)CCC(=O)N2CCSc3ccccc32)c1	-58*!	2	-2%	-2	1	0
COc1ccc(C)cc1NC(=O)CN(C)S(=O)(=O)c1ccc2c(c1)c(=O)n(C)c(=O)n2C	-30*!	-2	0%	-2	3	0
CN(C)Cc1ccccc1-c1cc(N(C)C)ncn1	·	·	-1%	·	·	·
CC(C)(C)C(=O)Nc1ccc(C(=O)COC(=O)C2=COCCO2)cc1	-4	0	·	2	4	0
CCCCCn1ncc2c3sc(C)cc3n(C)c2c1=O	-2	-2	·	-2	2	-2
CCOC(=O)CCc1c(C)c2ccc(OC(C)C(=O)OCC)c(C)c2oc1=O (centres undefined)	-41*	12	-1%	-12	18	-1
CSc1ccc(CN2CCN(Cc3ccc([N+](=O)[O-])cc3)CC2)cc1	-37*	-2	-1%	-12	8	0
O=[N+]([O-])c1ccccc1NCCOc1ccccc1	-44*	-7	0%	-2	1	0
O=c1cc(-c2ccc(O)cc2)oc2cc(OC3OC(CO)C(O)C(O)[C@H]3O[C@@H]3OC[C@@](O)(CO)C3O)cc(O)c12 (some centres undefined)	·	·	0%	·	·	·
COC(=O)CNC(=O)CSc1nc2c(sc(=S)n2-c2ccccc2)c(=O)[nH]1	-37*	-27	·	-6	1	0
Cn1c(=O)n(C)c2cc(NC(=O)COc3ccc(Cl)cc3)ccc21	-33*	0	-1%	-6	18	0
COc1ccc(NC(=O)NCCCN2CCc3ccccc3C2)cc1	18	-4	0%	-8	0	0
COC(=O)C1=C(C)Nc2nc(-c3ccccc3)nn2C1c1ccc(C)o1 (centres undefined)	-57*	-4	1%	-10	2	-1
Cc1oc2ccc(NS(=O)(=O)c3ccc(F)cc3)cc2c1C(=O)O	16	2	0%	3	-1	1
CC(=O)c1ccc(OCCCC(=O)N2CCN(S(=O)(=O)c3ccc(C)cc3C)CC2)cc1	-31*	-8	·	-10	8	0
SMILES	D1 antagonist	TRHR enhancer	Epigenetic reg	D1 PAM	D1 ag	TRHR agonist
Cc1cc(NC(=O)CN2C(=O)c3ccccc3S2(=O)=O)no1	18	30*	·	-4	2	0
O=c1oc2c(F)cc(F)cc2cc1S(=O)(=O)c1ccc(F)cc1	6	7	-1%	-1	69*	-1
Fc1ccccc1CNC(=S)Nc1cccc(C(F)(F)F)c1	-44*	-5	0%	-19	25	2
COc1cccc([C@@H]2Oc3ccc(OC)cc3/C(=N/O[C@@H](C)c3cc(-c4c(C)cc(C)cc4C)no3)[C@@H]2O)c1	·	·	1%[10.1 µM]	·	·	·
Fc1ccc(-n2cc(CNCCc3ccncc3)c(-c3ccccc3Cl)n2)cc1	-32*	0	0%	-2	10	1
CN(C)S(=O)(=O)N1C(=O)c2ccccc2C1=O	10	5	1%	1	4	-1
O=C(c1ccc(CS(=O)Cc2ccc(Cl)cc2)o1)N1CCN(c2ccccn2)CC1 (centres undefined)	-36*	0	·	-11	1	0
CC(C)N(c1nnc(N)s1)C(C)C	-31*	6	-2%	-6	-1	0
CCOC(=O)c1nn(-c2ccc(F)cc2)c(=O)c2c(N)scc12	-51*	9	-1%	-4	59*	0
COc1cc2[nH]c(=O)n(Cc3ccc(C(=O)NCc4ccccc4)cc3)c(=O)c2cc1OC	47	3	16%	3	1	0
O=C(COC(=O)CNC(=O)c1cccc([N+](=O)[O-])c1)Nc1nc2ccccc2s1	-8	-3	-1%	-8	3	0
NC(=O)NC(Cc1ccccc1)C(=O)Nc1ccc(S(N)(=O)=O)cc1 (centres undefined)	-76*	7	2%	-1	0	1
CC(=O)c1ccc(NC(=O)c2nn(C)c3c2COc2ccccc2-3)cc1	5	-4	-2%	-1	3	0
CCN(c1ccccc1)c1ccc2cc(S(=O)(=O)N3CCCC3)ccc2n1	7	4	2%	-4	2	0
CCOC(=O)NC1c2ccccc2Oc2ccccc21	-33*	-1	0%	-2	0	-1
O=C1c2ccccc2C(O)(Cc2ccccc2)N1CCCN1CCOCC1 (centres undefined)	-77*	-7	1%	-2	2	-1
Cc1ccc(NC(=O)C2CCCN(c3nnc(-n4c(C)ccc4C)s3)C2)c(C)c1 (centres undefined)	-4	-1	15%	-2	7	-2
COc1cc(/C=C2\C(=N)N3N=C(S(C)(=O)=O)SC3=NC2=O)ccc1OCCOc1ccccc1C	6	35*	·	-4	4	1
CCN(c1ccccc1)S(=O)(=O)c1ccc(NC(=O)c2nc(S(C)(=O)=O)ncc2Cl)cc1	-34*	-1	-1%	-7	2	1
CCOc1ccc(/C=C2/SC(=S)N(C(C(=O)O)c3ccccc3)C2=O)cc1OCC (centres undefined)	6	-3	2%	-4	5	-2
